Hit rate of the full screen: of about 13,000 compounds, about 3,200 (25%) showed an effect of 50% or more. Some of the results follow.

The assay relates to P. falciparum stage V gametocytes. Further details: BacTiter-Glo ATP luminescence viability of purified stage V gametocytes in 384-well plates, per cent inhibition versus DMSO. Particulars: 48 h, 5 µM; inhibitor.
As usually defined, the % Inhibition is the relative decrease from the control value, in per cent. Regarding `CCC[C@@H](/C=N/N(C)C(=O)OC(C)(C)C)NC(=O)[C@H](CC(C)C)NC(=O)c1cc2cccc(OC)c2o1` [TCMDC-136059], the “% Inhibition” value stood at -6.333%.

Turning to `O=C(/C=C/c1ccc(Cl)c(Cl)c1)N1CCC(CN2CCC(c3c[nH]c4ccncc34)CC2)CC1` [TCMDC-140074], the “% Inhibition” value was found to be 108.3%.

On to `CCOc1cc(C(=O)NCCCN2CCCCC2C)ccc1-c1nc2ccc(Cl)cc2[nH]1` (stereo not shown) [TCMDC-140915], for which the “% Inhibition” value is 4.733%.

For the compound `O=C(/C=C/c1ccc(Cl)c(Cl)c1)N1CCC(CCN2CCC(c3c[nH]c4cnccc34)CC2)CC1` [TCMDC-140136], the “% Inhibition” value is reported as 111.3%.

For `Cc1ccc(C)c2sc(N3CCN(C(=O)c4ccc([N+](=O)[O-])o4)CC3)nc12` [TCMDC-124315], the “% Inhibition” value is 103%.

`Cc1[nH]nc2ccc(-c3cc(OC[C@@H](N)Cc4ccccc4)cnc3-c3cc4ccccc4s3)cc12` [TCMDC-136352]: the “% Inhibition” value is on record as 16.97%.

As to `O=C(Nc1ccc2c(c1)CN(Cc1ccc(N3CCCC3)o1)CCC2)c1cncs1` [TCMDC-134724], the “% Inhibition” value was -13.68%.

For the compound `CCCCc1cc(NCc2ccncc2)nc(Nc2ccc(C)cc2)n1` [TCMDC-134000], the “% Inhibition” value was -5.693%.

Take `CN(Cc1ccncc1)C(Cc1ccccc1)C1CCN(Cc2ccc(O)c(Cl)c2)CC1` (stereo not drawn) [TCMDC-124648]: the “% Inhibition” value is listed as -12.77%.

Take `COc1cccc(NC(=O)COc2ccc(C(=O)Nc3nc4ccccc4[nH]3)cc2)c1` [TCMDC-125060]: the “% Inhibition” value was -14.04%.

In the case of `COc1cc(Cc2cnc(N)nc2N)cc(OCCCN2C(=O)c3ccccc3C2=O)c1OC` [TCMDC-137365], the “% Inhibition” value is on record as 18.85%.

`CN1CCC(Oc2ccc(CN3CC[C@H](NC(=O)c4ccc(Cl)c(Cl)c4)C3)cc2Cl)C1` (stereo partly shown) [TCMDC-140276]: the “% Inhibition” value was 27.21%.

With `O=C(/C=C/c1ccc(Cl)c(Cl)c1)NCCCCCN1CCC(C(=O)Nc2ccc(Cl)cc2)CC1` [TCMDC-136116], the “% Inhibition” value is on record as -21.25%.

As for `O=c1ccccn1CCCC1CCCCN1` (stereo not drawn) [TCMDC-140731], the “% Inhibition” value worked out at 9.489%.

Turning to `Cc1cccc(CNc2nc(C)cc(N[C@@H](CC(C)C)C(=O)NCc3cccc(F)c3)n2)c1` [TCMDC-134890], the “% Inhibition” value came out at -6.286%.

In the case of `Nc1nc(N)c2c(Cl)c(N(Cc3ccccc3)Cc3ccccc3)ccc2n1` [TCMDC-137993], the “% Inhibition” value came to -38.99%.

As to `COc1ccccc1N1CCN(CCCCNC(=O)c2ccc(NC(=O)c3ccc(OC(F)(F)F)cc3)cc2)CC1` [TCMDC-137780], the “% Inhibition” value is listed as -5.009%.

`CC[C@H]1CN2CC[C@H]1C[C@H]2[C@H](O)c1cc(-c2ccccc2F)nc2ccc(OC)cc12` [TCMDC-141193]: the “% Inhibition” value is on record as 19.12%.

For `CCCC(C)NC[C@@H](O)[C@H](Cc1ccccc1)NC(=O)c1cc(C2CCCC2)cc(N2CCCCS2(=O)=O)c1` (stereo partly shown) [TCMDC-135216], the “% Inhibition” value is given as 60.63%.

These data come from PMC4552634, “A New Set of Chemical Starting Points with Plasmodium falciparum Transmission-Blocking Potential for Antimalarial Drug Discovery” (PLoS ONE, 2015).
